The text below walks through data of ChEMBL document CHEMBL3988442, “University of Dundee, Small-Polar-MMV Screening Library” (2021).

For some assays here: Results with a measured potency or affinity are listed apart.

What all share (parameters): scale not given: direction of the effect not stated beside the values
Test [1] addresses Protein translocase subunit SecA (Escherichia coli (strain K12)) (UniProt P10408). The test is described as follows: Assay to Identify E. coli SecA ATPase Inhibitors. The format is functional. Particulars: 30 µM.
Test [2] deals with T1, Ubiquitin-activating enzyme e1, putative (Leishmania donovani (strain BPK282A1)) (UniProt E9BSI1).
T1 sequence (whole entry): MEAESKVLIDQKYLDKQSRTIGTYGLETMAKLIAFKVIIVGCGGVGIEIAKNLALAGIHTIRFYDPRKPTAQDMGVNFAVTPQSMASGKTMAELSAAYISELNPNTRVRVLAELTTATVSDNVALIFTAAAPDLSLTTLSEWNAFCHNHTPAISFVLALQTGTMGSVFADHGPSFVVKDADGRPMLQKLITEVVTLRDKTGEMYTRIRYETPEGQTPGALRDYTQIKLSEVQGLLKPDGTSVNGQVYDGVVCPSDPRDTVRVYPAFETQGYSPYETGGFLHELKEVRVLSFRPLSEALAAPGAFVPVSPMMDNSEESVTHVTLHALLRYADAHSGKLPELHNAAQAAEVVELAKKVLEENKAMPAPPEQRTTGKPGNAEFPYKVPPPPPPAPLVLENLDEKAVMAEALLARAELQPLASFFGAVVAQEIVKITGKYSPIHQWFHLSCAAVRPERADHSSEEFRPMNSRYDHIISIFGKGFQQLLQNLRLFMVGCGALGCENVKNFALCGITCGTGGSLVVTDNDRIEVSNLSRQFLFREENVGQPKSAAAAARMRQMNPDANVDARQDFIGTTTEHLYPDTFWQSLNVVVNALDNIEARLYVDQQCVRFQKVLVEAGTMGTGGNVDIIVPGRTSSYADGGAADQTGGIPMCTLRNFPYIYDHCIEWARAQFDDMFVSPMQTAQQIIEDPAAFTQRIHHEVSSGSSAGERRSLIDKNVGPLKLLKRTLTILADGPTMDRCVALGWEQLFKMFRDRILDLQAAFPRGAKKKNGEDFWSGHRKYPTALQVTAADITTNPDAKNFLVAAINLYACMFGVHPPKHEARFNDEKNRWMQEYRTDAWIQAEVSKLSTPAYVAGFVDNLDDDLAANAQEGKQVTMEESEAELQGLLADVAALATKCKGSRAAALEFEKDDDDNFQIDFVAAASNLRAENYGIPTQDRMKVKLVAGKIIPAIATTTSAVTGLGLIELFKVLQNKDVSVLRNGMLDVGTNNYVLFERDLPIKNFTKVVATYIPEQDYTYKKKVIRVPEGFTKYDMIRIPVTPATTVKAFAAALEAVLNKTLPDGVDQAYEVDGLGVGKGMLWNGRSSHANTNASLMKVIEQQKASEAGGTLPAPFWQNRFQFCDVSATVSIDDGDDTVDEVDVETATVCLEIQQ
Put plainly: Leishmania donovani Ubiquitin Activating Enzyme (LdE1). The class given is functional. Particulars: 30 µM.

Test [3] concerns the target AMP-activated protein kinase, AMPK (Homo sapiens) (UniProt P54646+O43741+P54619+Q9UGJ0+Q9Y478+Q13131+Q9UGI9). Put plainly: AMP-dependent Kinase enzyme assay. An in vitro enzyme assay that detects ADP turnover that is directly proportional to AMPK activity. This uses naive AMPK that is activated during the assay with MK-8722. The format is functional. The settings on record: 30 µM.

For test [4], the target named is Sialic acid-binding Ig-like lectin 9 (Homo sapiens) (UniProt Q9Y336). The test is described as follows: Hs-Siglec9 ALPHAscreen SOP 20170721. The settings on record: 10 µM.
Chain of Sialic acid-binding Ig-like lectin 9 (Homo sapiens) (Q9Y336 whole entry): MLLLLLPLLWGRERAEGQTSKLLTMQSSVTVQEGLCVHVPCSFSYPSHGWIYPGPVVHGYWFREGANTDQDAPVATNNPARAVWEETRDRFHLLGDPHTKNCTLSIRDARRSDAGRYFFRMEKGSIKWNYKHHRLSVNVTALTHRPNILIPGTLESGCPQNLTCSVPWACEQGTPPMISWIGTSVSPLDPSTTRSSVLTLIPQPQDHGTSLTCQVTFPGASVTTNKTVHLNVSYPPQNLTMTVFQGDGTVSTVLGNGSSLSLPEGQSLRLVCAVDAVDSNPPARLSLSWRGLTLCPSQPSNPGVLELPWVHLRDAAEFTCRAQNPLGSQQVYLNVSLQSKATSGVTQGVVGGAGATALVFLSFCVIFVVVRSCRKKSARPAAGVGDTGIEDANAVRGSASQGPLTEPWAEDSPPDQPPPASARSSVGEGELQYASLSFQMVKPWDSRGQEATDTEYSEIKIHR
The test system of a further test is Trypanosoma cruzi. Put plainly: Trypanosoma cruzi phosphomannomutase and mannose-1-phosphate guanylyltransferase assay. The class given is functional. The settings on record: 10 µM.
Test [5] deals with T2, Arginase-2, mitochondrial (Homo sapiens) (UniProt P78540).
T2 sequence (whole entry): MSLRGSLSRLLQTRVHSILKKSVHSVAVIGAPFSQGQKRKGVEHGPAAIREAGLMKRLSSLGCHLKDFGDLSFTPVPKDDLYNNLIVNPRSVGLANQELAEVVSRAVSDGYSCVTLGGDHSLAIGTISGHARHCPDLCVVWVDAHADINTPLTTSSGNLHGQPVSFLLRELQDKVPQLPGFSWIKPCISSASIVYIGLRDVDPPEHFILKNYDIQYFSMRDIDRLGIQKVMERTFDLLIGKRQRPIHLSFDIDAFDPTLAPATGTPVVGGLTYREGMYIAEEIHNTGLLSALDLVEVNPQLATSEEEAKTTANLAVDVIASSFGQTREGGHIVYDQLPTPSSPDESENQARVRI
The test is described as follows: in vitro enzyme assay to detect the production of urea directly proportional to the activity of Arginase II. Further: in the data most compounds retested in dose-response had high values. The class given is functional. The settings on record: 33.3 µM.

For test [6], the target named is T3, Proteasome subunit beta (Trypanosoma cruzi) (UniProt O96673).
T3 sequence (whole entry): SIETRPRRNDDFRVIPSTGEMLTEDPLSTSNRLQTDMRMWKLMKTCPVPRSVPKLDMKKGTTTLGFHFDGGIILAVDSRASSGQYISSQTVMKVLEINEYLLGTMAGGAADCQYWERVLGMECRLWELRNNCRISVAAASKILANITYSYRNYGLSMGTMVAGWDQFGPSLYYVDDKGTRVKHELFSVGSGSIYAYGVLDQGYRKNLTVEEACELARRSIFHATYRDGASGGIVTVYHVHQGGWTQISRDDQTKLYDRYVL
The test is described as follows: Trypanosoma cruzi proteasome chymotrypsin-like activity (TcProtChymo) assay. Further: in the data most compounds retested in dose-response had high values. The format is functional. The settings on record: 9.37 µM.

The next test is filed under the species Homo sapiens. The test is described as follows: To identify inhibition of the IFN signalling (Jak-Stat) pathway via expression of an eGFP reporter gene under the control of an IFN-stimulated response element (ISRE) containing MxA promoter. The class given is functional. The settings on record: 30 µM.
The target in test [7] is T4, Tyrosyl-tRNA synthetase, putative (Trypanosoma cruzi (strain CL Brener)) (UniProt Q4DSP6).
T4 sequence (whole entry): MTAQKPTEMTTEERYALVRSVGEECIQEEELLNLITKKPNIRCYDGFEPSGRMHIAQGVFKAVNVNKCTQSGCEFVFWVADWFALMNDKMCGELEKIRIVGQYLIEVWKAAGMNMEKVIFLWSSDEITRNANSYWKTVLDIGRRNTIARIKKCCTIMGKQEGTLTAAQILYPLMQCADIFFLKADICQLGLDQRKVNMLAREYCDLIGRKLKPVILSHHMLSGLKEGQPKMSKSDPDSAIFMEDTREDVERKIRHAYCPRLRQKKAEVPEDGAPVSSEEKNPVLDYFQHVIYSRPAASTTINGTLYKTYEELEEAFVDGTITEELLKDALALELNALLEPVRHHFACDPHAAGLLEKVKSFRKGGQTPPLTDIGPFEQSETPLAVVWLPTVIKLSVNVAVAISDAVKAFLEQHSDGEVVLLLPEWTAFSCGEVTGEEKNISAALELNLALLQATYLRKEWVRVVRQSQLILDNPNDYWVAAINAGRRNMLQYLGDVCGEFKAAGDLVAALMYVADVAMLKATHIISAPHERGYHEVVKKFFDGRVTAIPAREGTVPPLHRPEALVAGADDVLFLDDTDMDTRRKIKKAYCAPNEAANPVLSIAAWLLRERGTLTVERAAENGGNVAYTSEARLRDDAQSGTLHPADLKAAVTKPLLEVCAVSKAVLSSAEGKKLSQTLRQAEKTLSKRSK
Put plainly: Trypanosoma cruzi tyrosyl tRNA synthetase (TcYRS) _High Tyrosine SOP. Further: in the data most compounds retested in dose-response had high values. The class given is functional. Particulars: 30 µM.

In test [8] the target is T4, Tyrosyl-tRNA synthetase, putative (Trypanosoma cruzi (strain CL Brener)). The test is described as follows: Trypanosoma cruzi tyrosyl tRNA synthetase (TcYRS) SOP. The class given is functional. Particulars: 30 µM.
Test [9] deals with Chromo domain-containing protein 1 (Saccharomyces cerevisiae (strain ATCC 204508 / S288c) (Baker's yeast)) (UniProt P32657). Put plainly: ScCHD-1 Enzyme Inhibition Assay. Further: in the data most compounds retested in dose-response had high values. The class given is functional. Particulars: 30 µM.
Chain of Chromo domain-containing protein 1 (Saccharomyces cerevisiae (strain ATCC 204508 / S288c) (Baker's yeast)) (P32657 whole entry, the tested form may be a part): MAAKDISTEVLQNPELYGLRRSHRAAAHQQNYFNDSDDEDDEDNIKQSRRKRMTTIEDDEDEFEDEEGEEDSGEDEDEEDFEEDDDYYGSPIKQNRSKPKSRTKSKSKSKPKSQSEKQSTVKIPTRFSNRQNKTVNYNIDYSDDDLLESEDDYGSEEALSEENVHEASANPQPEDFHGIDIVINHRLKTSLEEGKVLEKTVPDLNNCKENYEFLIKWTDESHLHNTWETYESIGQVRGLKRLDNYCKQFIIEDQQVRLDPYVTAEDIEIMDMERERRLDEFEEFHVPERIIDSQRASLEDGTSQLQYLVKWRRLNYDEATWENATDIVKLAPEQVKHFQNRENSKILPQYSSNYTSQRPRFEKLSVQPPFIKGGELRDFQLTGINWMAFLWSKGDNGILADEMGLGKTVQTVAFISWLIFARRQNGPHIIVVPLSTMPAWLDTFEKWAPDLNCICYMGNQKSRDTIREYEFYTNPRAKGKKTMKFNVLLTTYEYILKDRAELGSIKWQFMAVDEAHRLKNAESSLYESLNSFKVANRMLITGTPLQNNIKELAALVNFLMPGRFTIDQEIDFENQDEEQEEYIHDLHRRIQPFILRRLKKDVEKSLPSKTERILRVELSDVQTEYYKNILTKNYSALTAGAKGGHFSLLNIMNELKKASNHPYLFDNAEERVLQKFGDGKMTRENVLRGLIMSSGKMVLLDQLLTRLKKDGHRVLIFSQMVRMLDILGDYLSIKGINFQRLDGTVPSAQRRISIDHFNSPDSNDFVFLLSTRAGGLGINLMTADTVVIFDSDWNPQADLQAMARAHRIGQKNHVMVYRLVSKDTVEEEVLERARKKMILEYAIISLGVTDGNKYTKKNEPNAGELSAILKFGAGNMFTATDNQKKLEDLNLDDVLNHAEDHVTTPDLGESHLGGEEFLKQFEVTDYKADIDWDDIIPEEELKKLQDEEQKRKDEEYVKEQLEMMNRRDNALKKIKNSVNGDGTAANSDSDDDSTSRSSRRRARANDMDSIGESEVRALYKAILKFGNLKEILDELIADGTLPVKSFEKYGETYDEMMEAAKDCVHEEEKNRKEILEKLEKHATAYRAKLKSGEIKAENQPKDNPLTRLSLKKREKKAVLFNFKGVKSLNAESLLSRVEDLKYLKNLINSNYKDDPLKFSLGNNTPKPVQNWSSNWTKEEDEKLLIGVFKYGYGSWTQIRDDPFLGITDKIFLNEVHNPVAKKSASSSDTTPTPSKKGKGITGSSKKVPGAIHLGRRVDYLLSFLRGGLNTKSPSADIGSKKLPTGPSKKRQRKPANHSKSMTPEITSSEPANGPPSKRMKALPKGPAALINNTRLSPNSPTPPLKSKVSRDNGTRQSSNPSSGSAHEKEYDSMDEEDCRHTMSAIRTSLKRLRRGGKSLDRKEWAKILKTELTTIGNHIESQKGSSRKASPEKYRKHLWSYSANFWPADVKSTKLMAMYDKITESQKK

Chain of Protein translocase subunit SecA (Escherichia coli (strain K12)) (P10408 whole entry): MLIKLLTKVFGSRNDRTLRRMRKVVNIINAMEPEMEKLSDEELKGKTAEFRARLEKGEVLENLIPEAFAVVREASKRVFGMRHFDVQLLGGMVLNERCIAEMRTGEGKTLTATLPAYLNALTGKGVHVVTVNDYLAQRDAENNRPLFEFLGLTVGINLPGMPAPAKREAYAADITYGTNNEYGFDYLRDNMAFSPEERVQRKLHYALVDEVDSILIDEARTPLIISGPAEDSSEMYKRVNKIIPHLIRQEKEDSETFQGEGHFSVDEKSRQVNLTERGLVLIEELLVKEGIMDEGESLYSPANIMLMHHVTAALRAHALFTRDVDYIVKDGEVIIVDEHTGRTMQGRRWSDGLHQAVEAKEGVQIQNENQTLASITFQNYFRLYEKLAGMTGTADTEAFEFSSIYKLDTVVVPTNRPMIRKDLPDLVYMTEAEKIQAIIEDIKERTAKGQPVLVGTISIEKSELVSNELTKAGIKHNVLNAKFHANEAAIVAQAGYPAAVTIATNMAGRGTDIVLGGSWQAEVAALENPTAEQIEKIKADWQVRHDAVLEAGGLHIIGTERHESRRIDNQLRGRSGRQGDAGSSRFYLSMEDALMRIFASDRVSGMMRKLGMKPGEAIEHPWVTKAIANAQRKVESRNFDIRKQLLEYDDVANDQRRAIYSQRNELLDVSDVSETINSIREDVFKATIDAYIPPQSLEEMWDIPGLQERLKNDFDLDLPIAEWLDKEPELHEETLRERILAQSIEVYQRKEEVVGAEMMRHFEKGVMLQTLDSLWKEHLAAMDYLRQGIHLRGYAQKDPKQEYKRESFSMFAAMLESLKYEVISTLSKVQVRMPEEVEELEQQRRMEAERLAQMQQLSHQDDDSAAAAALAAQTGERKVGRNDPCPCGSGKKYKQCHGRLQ

Regarding `Cc1ncsc1CN1CC[C@H]2C(=O)N(c3ccccc3)CCO[C@H]2C1`, the Percent Effect is -1.58% in [1]; 10.7% in [2]; 7.3% in test [3]; -5.67% in test [4]; -0.591% in the test on Trypanosoma cruzi; 1.17% in test [5]. Also, the Percent Effect is 16.5% in test [6]; 14.6% in the test filed under Homo sapiens; 11.7% in test [7]; 16.7% in test [8]; -4.23% in [9].
For `COc1ccc(CN(Cc2cncn2C)CC2CCCO2)c(OC)c1` (stereo not given), the Percent Effect in test [1] is -2.55%; in [2], 17.6%; in test [3], 4.23%; in test [4] it was -4.44%; in the test on Trypanosoma cruzi, -0.79%; in [5], 0.696%. Moreover, the Percent Effect in test [6] was 20%; in the test listed under Homo sapiens it was 17.5%; in [7], 5.38%; in [8] it was 14.3%; in test [9], -18.5%.
As to `O=C(NCc1ccccn1)Nc1cc(C(F)(F)F)c[nH]c1=O`, the Percent Effect in test [1] was -6.27%; in [2], 5.41%; in [3] it was -7.01%; in test [4], 23.6%; in the test with Trypanosoma cruzi, 4.74%; in test [5], 4.25%. Moreover, the Percent Effect was 4.67% in test [6]; 2.58% in the test listed under Homo sapiens; 3.96% in test [7]; 18.3% in [8]; -8.44% in [9].
In the case of `Cc1cnn(CC2CCCN2C(=O)c2cn(-c3ccccc3)nc2C)c1` (stereo not given), the Percent Effect in test [1] was -2.73%; in [2], 2.7%; in test [3], -10.7%; in [4], 13.6%; in the test with Trypanosoma cruzi it was 1.6%; in [5] it was -3.61%. In addition, the Percent Effect was -4.32% in test [6]; -0.766% in the test filed under Homo sapiens; 7.39% in [7]; 11.1% in test [8]; -6.26% in test [9].
Turning to `CCc1nccn1C1CCCN(C(=O)c2ccc3c(c2)OCO3)C1` (stereo not given), the Percent Effect is -3.94% in test [1]; -2.6% in test [2]; 8.35% in test [3]; -3.25% in test [4]; -3.93% in the test with Trypanosoma cruzi; -3.2% in [5]. For the same molecule, the Percent Effect was 1.01% in [6]; 25.9% in the test listed under Homo sapiens; -1.94% in test [7]; -4.88% in [8]; -7.3% in [9].
Turning to `CC(=O)c1cn(CCC(=O)N[C@H](C(=O)O)C(C)C)c2ccccc12`, the Percent Effect was -1.16% in [1]; 12% in test [2]; 3.61% in test [3]; -0.198% in [4]; -2.95% with Trypanosoma cruzi; -9.68% in test [5]. In addition, the Percent Effect in [6] was 11.7%; in the test filed under Homo sapiens, 8.13%; in [7], 7.41%; in test [8] it was 15.4%; in test [9], -3.85%.
`c1ccc2c(N3CCCC3Cn3cccn3)ncnc2c1` (stereo not given): the Percent Effect in test [1] is -2.93%; in [2], 21.6%; in [3] it was -4.33%; in test [4], 6.84%; in the test with Trypanosoma cruzi, 2.88%; in [5] it was 2.77%. The Percent Effect in test [6] was 10.2%; in the test listed under Homo sapiens, 50.9%; in test [7] it was 6.93%; in test [8], 28.1%; in test [9], -8.26%.
Take `Cc1nc2c(c(N3CC=CC3)n1)CCN(Cc1ccoc1)CC2`: the Percent Effect in [1] was -7.04%; in test [2] it was 5.2%; in [3], 2.16%; in test [4], 4.88%; with Trypanosoma cruzi, -1.87%; in test [5], 1.38%. In addition, the Percent Effect in test [6] was 9.65%; in the test filed under Homo sapiens, -16.9%; in [7], 3.23%; in [8], 8.64%; in [9] it was 1.68%.
In the case of `CC1CN(CC(=O)Nc2cccnc2)CCN1c1nccs1` (stereo not given), the Percent Effect in test [1] was -0.157%; in [2] it was 2.7%; in test [3], -1.61%; in [4], 7.17%; in the test with Trypanosoma cruzi, -0.464%; in test [5] it was 3.14%. The Percent Effect is 1.26% in test [6]; 27.8% in the test listed under Homo sapiens; 1.98% in [7]; -1.22% in test [8]; 13.7% in test [9].
For the molecule `CN(C)C(=O)c1cnc2n1CCN(Cc1ccccc1)C2`, the Percent Effect in test [1] was 1.01%; in test [2], 13.3%; in [3], 6.19%; in test [4] it was -6.07%; in the test with Trypanosoma cruzi it was -7.87%; in test [5], 8.62%. Further, the Percent Effect in [6] was 15.2%; in the test filed under Homo sapiens, 0.000462%; in [7], 3.19%; in test [8] it was 8.97%; in test [9], -5.59%.
